Compound activity from PubChem BioAssay.
mcGAS lum: mouse cGAS inhibition by luminescence. inhibition, % at 12.5 µM. AID 1259399. recombinant cGAS, Kinase-Glo ATP depletion luminescence. Q8C6L5. hit rate 0.15% among 160,000;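 further: 0% = negative control wells and 100% = reference inhibitor with no enzyme activity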
hcGAS lum: human cGAS inhibition; Q8N884; hit rate 0.081% among 290,000; inhibition, % at 12.5 µM; recombinant h-cGAS, ATP depletion, Kinase-Glo luminescence;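 further: 0% = vehicle reaction and 100% = reaction without DNA for no activity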
Target sequence (Q8N884 whole entry, looked up): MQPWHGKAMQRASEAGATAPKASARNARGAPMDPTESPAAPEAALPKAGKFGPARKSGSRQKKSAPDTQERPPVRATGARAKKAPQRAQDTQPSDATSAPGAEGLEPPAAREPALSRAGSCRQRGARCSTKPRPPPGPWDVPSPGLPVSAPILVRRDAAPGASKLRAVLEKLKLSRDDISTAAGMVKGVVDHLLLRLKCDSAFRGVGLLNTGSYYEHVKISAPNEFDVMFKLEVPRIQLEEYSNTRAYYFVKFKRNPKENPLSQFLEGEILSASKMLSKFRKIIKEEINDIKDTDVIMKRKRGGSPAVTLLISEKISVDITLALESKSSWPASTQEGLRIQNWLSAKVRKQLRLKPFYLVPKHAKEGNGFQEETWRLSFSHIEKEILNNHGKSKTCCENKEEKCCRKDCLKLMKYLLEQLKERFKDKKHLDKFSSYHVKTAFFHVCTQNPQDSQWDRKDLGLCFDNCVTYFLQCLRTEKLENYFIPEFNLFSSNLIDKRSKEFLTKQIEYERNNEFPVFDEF
NPYLR7 agonist: activates Aedes aegypti NPYLR7 receptor; hit rate 0.15% among 270,000; AID 1259423; HEK293T NPYLR7/Galpha15, GCaMP6s calcium fluorescence; activation, % at 10 µM; in the data active means activation above about 40%;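 further: 0% = vehicle and 100% = reference agonist at the receptor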
* = called active by the depositor; · = no result given. Compounds with a hit are over-represented: about 0.28% of the library has one in this group of screens. Unless noted, no stated cut-off is given here; in the data, active means inhibition above about 40%; inactive means the rest.

SMILES | mcGAS lum | hcGAS lum | NPYLR7 agonist
CCOC(=O)N1CCN(c2ccc(/C=C(\C#N)c3nc4ccccc4n3C)o2)CC1 | · | -20.5 | 341.7*
COc1cc(OC)c(OC)cc1C=C1N=C(c2cccc(C)c2)OC1=O | · | -5.6 | 3.4
CCOC(=O)C1CCN(C(=O)C(C)n2ccsc2=NC(=O)c2cccc(C(F)(F)F)c2)CC1 (stereo unspecified) | · | 3.0 | -8.2
O=C1/C(=C/c2ccc3c(c2)OCO3)Oc2c1ccc1c2CN(CC2CCCO2)CO1 (stereo unspecified) | -6.9 | -6.0 | 83.3*
N#CC1(C#N)[C@@H]2c3ccccc3C=CN2[C@@H](C(=O)c2cccs2)[C@@H]1c1ccsc1 | 1.9 | -1.9 | 10.7
CCOC(=O)[C@@H]1CN(C(=O)c2ccc(Cl)cc2)[C@H]2c3ccccc3O[C@@H]12 | -4.4 | -1.5 | -1.3
NC1CCC(CN2CCOC3(CNCCOC3)C2)CC1 (stereo unspecified) | · | -7.7 | -0.5
Cc1nc(=O)c(-c2ccccc2)c(C)n1-c1ccccc1 | · | -3.7 | -11.6
COc1ccc(C(=O)N=Nc2c(O)n(CN(C)C)c3ccccc23)cc1OC | -5.3 | -3.5 | -5.8
COc1cccc(NC(=O)NC(Cc2ccccc2)c2nnc(SCc3ccc(F)cc3)n2-c2ccc(C)cc2)c1 (stereo unspecified) | -4.9 | -7.2 | 4.4
CCN1CCc2c(sc(NC(=O)CN3C(=O)CCC3=O)c2-c2nc3ccccc3s2)C1 | 44.1* | 44.7* | 23.6
Cc1cc(C)c(C#N)c(SC2CC(C)OC2=O)n1 (stereo unspecified) | · | 18.4 | -5.6
CCCCS(=O)(=O)N1CCN(c2ccc(-n3cccn3)nn2)CC1 | -8.6 | -7.9 | -5.0
CCN(CC)S(=O)(=O)c1ccc(OC(C)C)c(NS(=O)(=O)c2c(C)c(C)cc(C)c2C)c1 | -0.6 | 3.6 | 0.8
O=C(Nc1cccnc1)c1cnc(N2CCN(Cc3ccccc3)C2=O)s1 | · | -4.6 | 0.0
COc1ccc(N2C3=[N+](CCCS3)CC2(O)c2ccc(C)cc2)cc1 (stereo unspecified) | -3.3 | -7.4 | 3.8
CC(=O)NCCc1ccc(O)c(O)c1 | -0.7 | -6.5 | 87.5*
COc1ccc(OCC(O)CN(CCC(C)C)Cc2cccc(OC)c2)cc1 (stereo unspecified) | 79.2* | -1.5 | 24.9
COCCn1c(C)cn2c3c(=O)n(Cc4ccc(Cl)cc4)c(=O)n(C)c3nc12 | -7.8 | -6.8 | 51.8*
Cc1[nH]n(-c2nc(-c3ccccc3)cs2)c(=O)c1N=Nc1cccc(C(F)(F)F)c1 | -3.4 | 1.1 | -4.9
COC(=O)c1sc(N)c(C(=O)OC)c1Cn1cc(C(F)(F)F)cc(Cl)c1=O | -2.5 | 54.0* | -4.6
CCN(CC)CCN(C(=O)c1cc(C)on1)c1nc2c(F)cc(F)cc2s1 | -4.7 | -7.7 | 4.5
CC(C)N1CCc2c(sc(NC(=O)c3ccnn3C)c2-c2nc3ccccc3s2)C1 | -2.8 | -0.7 | ·
Nc1c(NC(=O)N2CCN(C3CCCC3)CC2)c(-c2ccc(Cl)cc2)nn1-c1ccccc1 | · | 164.0* | 5.2
Fc1ccc(Nc2nc3ccccc3n3nnnc23)cc1 | · | -10.4 | 8.7
SMILES | mcGAS lum | hcGAS lum | NPYLR7 agonist
O=C(O)C1C2CC3C1C(=O)Oc1ccc(Br)cc1C1c4sc(=O)[nH]c4SC2C13 (stereo unspecified) | 41.4* | -0.9 | 12.6
N#C/C(=C\c1ccc(O)c(O)c1)C(=O)NCCCc1ccccc1 | 0.7 | 9.3 | 120.1*
COc1ccc(CN2CCCC(CO)(Cc3ccccc3C)C2)c(F)c1 (stereo unspecified) | -3.9 | -2.8 | 11.4
CC1C(=O)NCCN1CCC(=O)Nc1cccc(Br)c1 (stereo unspecified) | · | -3.7 | 5.8
O=C1NC(=S)SC1=Cc1ccccc1Cl | · | 56.2* | 6.2
COc1cc([N+](=O)[O-])ccc1-c1ccc(/C=C2/NC(=S)NC2=O)o1 | -1.0 | -2.9 | 0.8
CCCCc1nn2c(N)c(C=C3C=CC(=O)C(OCC)=C3)c(=O)nc2s1 | · | -2.2 | 38.7
COc1cc(C=C2N=C(c3ccc4c(c3)OCO4)OC2=O)cc2c1OCCO2 | · | -3.8 | 97.5*
COc1ccccc1C(O)c1nnc(Nc2ccccc2C)s1 (stereo unspecified) | -5.3 | -4.8 | 3.8
Cc1nn2c(=O)[nH]c(SCC(=O)NCCc3ccccc3)nc2c1-c1ccccc1 | 1.0 | 5.9 | 9.7
CC(NC1CCN(c2ccc(C(=O)N(C)C)cc2)CC1)c1ccc(Cl)cc1 (stereo unspecified) | -12.0 | -7.8 | 6.3
CCN(CC)c1ccc(C2NC(=O)NC(C)=C2C(=O)OCc2ccccc2)cc1 (stereo unspecified) | · | -2.5 | 3.2
O=C(NCCn1ncc2c(N3CCCC3)ncnc21)C1CC(=O)N(c2ccccc2)C1 (stereo unspecified) | -8.3 | -9.2 | 6.5
CN1CCN(c2cc(Cl)nc(SCc3ccc(C(=O)NCCN4CCCC4)cc3)n2)CC1 | 8.0 | 68.8* | 11.8
O=c1cc(-c2ccccc2)[nH]n1-c1c(F)c(F)c(F)c(F)c1F | -4.3 | -3.2 | 5.0
COc1cccc(OC)c1OCCCOc1ccc(Br)cc1Cl | · | -5.2 | -6.3
CC(NC(=O)Nc1ccc(N(C)C)nc1)c1ccc(Cl)s1 (stereo unspecified) | · | -8.7 | 1.3
Cc1cc(C)nc(N2CC(CSc3ccccn3)OC2=O)n1 (stereo unspecified) | · | -11.4 | 6.1
CC1CC(Sc2nnc(CN3CCCCC3)n2-c2ccc(F)cc2)C(=O)O1 (stereo unspecified) | · | -5.9 | 7.7
O=C(NCc1nnc2n1CCC2)C1=Cc2cc(Br)ccc2OC1 | · | -1.6 | 4.2
COC(=O)c1nc2n(n1)-c1ccccc1S(=O)(=O)N2 | · | 57.0* | 12.9
O=C(Nc1nnc(SCc2cc(F)cc(F)c2)s1)C1CC1 | 2.1 | 1.7 | -3.0
CC(C=NN1CCN(Cc2cccc3ccccc23)CC1)=Cc1ccco1 | -7.4 | -5.8 | -4.0
COc1ccc(NC(=O)CCC(=O)N2CCc3ccccc3C2)cn1 | -4.1 | -4.4 | -3.9
O=C1/C(=C/c2ccc3ccccc3n2)Oc2cc(O)ccc21 | · | 3.4 | 7.9
SMILES | mcGAS lum | hcGAS lum | NPYLR7 agonist
C=CCOCC(O)CN(Cc1ccc2c(c1)OCO2)Cc1ccc(C)s1 (stereo unspecified) | 82.6* | -3.6 | 18.6
O=C(NCc1cccs1)c1cccnc1N1CCN(C(=O)c2ccccn2)CC1 | -5.2 | -4.7 | 5.3
Clc1cccc(Cn2cnnc2-c2ccncc2)c1 | · | 5.6 | 0.7
Cc1ccc(CN(Cc2ccccc2)C(=O)CN(CC(C)C)C(=O)Nc2c(C(C)C)cccc2C(C)C)s1 | -4.7 | -4.6 | ·
COCCOc1ccc(NC(=O)N(C)C(C)C2(C)CC2)cn1 (stereo unspecified) | -15.4 | -6.7 | 134.0*
CCCC(C(=O)O)N1C(=O)/C(=C/c2ccc(O)cc2)SC1=S (stereo unspecified) | -3.8 | -3.7 | 79.3*
N#CC(=Cc1ccc(Cl)cc1Cl)C(N)=S | 66.8* | -5.7 | 7.1
COc1ccc(CCOC(=O)[C@@H]2CCCN2C(=O)CCC(=O)c2ccc(F)cc2)cc1OC | -6.0 | -5.5 | 20.2
Cn1ncc2c(N3CCCCC3)nc(N(CCO)Cc3ccccc3)nc21 | -7.8 | -6.1 | 0.6
COc1ccc(C(=O)C=Cc2cccc(O)c2)cc1F | 22.7 | 0.6 | -1.7
CCC(=O)Nc1sc2c(c1-c1nc3ccccc3s1)CCN(CC)C2 | 100.3* | 73.1* | 27.6
COc1ccc(Cn2ccnc2CN(CCN2CCOCC2)C(=O)c2ccccc2F)cc1 | -3.2 | -4.7 | 9.3
CCOC(=O)Cc1cc(=O)n2[nH]c(-c3ccc(Br)cc3)cc2n1 | · | -3.5 | 7.2
Cc1cccc(C2=N/C(=C\c3cc4cc5c6c(c4oc3=O)CCCN6CCC5)C(=O)O2)c1 | -7.1 | -6.8 | 116.8*
